Sampled rows, rich in hits. Any-hit rate of the full collection: about 2.9%.
PLC-gamma1 inh: blocks human PLC-gamma1 enzyme activity. P19174. purified PLC-gamma1, fluorogenic substrate, fluorescence. inhibition, % at 12.2 µM. 370,000 compounds, 0.84% hits. AID 720700; in the data active = inhibition above about 9.5%
proKLK7 act: activates the human kallikrein-7 zymogen; activation, % at 7 µM; 370,000 compounds, 0.9% hits; purified proKLK7, EDANS-DABCYL substrate fluorescence; 100% is mature enzyme control, 0% vehicle; P49862; AID 652039;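 active = activation above the mean of all tested compounds plus 3 SD, computed per campaign excluding outliers beyond control limits, cut at about 13% in these data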
ADAM10 inh: inhibits human ADAM10 | O14672 | 370,000 compounds, 0.62% hits | AID 720582 | recombinant ADAM10, EDANS/DABCYL FRET peptide cleavage, 3 h | inhibition, % at 7 µM;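 active = inhibition above a per-campaign cutoff equal to the mean of compounds falling between control-based bounds plus 3 SD, cut at about 20% in these data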;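 note: 0% = DMSO wells while the 100% control is not disclosed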
ADAM17 inh: inhibitors of human ADAM17; P78536; recombinant ADAM17, EDANS/DABCYL FRET peptide cleavage; inhibition, % at 6.95 µM; 370,000 compounds, 0.83% hits; AID 720648;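 active = inhibition above the mean of compounds lying between control limits plus 3 SD, set per campaign, cut at about 8.5% in these data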;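 note: 0% = DMSO-only wells as the low control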
PLC-beta3 inh: inhibitors of human phospholipase C beta3; inhibition, % at 12.2 µM; AID 720704; Purified PLC-beta3, fluorogenic substrate, fluorescence; 370,000 compounds, 0.18% hits; Q01970;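 note: 0% = median of compound wells on plate and 100% = full blocker control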
Target sequence (Q01970 whole entry, looked up): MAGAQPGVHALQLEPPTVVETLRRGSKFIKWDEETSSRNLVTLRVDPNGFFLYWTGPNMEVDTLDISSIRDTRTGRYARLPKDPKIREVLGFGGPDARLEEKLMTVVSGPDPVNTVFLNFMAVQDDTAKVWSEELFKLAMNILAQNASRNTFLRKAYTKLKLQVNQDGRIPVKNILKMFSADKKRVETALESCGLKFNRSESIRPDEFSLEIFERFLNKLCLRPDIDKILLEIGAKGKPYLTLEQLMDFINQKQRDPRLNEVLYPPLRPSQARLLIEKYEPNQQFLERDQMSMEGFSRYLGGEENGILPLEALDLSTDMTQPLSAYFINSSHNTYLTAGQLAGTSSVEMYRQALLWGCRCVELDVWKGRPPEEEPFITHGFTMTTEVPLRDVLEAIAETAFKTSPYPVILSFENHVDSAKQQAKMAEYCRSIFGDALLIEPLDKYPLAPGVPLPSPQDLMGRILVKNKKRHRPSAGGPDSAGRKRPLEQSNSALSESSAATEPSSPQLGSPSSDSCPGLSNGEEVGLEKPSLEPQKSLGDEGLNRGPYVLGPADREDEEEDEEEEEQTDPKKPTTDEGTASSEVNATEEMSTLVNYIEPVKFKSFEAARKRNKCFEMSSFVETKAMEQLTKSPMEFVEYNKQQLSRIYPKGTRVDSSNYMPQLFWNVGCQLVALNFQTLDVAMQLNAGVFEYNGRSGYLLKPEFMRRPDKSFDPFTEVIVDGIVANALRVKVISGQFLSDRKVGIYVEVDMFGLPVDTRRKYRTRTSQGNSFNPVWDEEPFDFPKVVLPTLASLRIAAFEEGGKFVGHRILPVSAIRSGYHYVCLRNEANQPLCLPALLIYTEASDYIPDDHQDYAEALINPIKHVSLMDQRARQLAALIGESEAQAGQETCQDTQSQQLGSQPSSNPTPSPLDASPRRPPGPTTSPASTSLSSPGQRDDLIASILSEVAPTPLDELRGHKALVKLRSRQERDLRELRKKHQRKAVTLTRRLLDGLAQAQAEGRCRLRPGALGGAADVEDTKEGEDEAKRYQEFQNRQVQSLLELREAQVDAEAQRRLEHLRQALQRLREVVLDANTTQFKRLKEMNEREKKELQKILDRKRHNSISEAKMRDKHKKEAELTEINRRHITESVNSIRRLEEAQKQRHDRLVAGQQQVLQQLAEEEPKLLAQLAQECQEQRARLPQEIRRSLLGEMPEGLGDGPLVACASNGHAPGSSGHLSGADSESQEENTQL
PLCgamma1 ctr: counter-screen for PLC-beta3 inhibitors: inhibitors of human PLC-gamma1; inhibition, % at 12.3 µM; shares compounds with PLC-gamma1 inh; purified PLC-gamma1, fluorogenic substrate, fluorescence; 3,300 compounds, 3.1% hits; in the data active = inhibition above about 9.5%
PLCbeta3 conf: human PLC-beta3 inhibition, confirmation. shares compounds with PLC-gamma1 inh. purified PLC-beta3, fluorogenic substrate fluorescence. inhibition, % at 12.3 µM. 3,300 compounds, 1% hits
* = called active by the depositor; / = no result given. Cut-off read from the data, not from the text of the source, unless noted: active = inhibition above about 11%; inactive = the rest.

SMILES | PLC-gamma1 inh | proKLK7 act | ADAM10 inh | ADAM17 inh | PLC-beta3 inh | PLCgamma1 ctr | PLCbeta3 conf
Cc1c(C(=O)Nc2ccccc2N2CCN(C)CC2)oc2ccc(F)cc12 | -7 | 0 | 2 | 3 | -18 | / | /
COC(=O)c1sccc1S(=O)(=O)Nc1ccc(N2CCCCC2)cc1 | 9.6* | 0 | 19 | -3 | -3 | -5 | -3
O=C(C1CCC(Cn2c(=O)[nH]c3ccccc3c2=O)CC1)N1CCN(c2ccccc2)CC1 (stereo not drawn) | 5 | 0 | -2 | 1 | 6 | / | /
N#Cc1ccc(C(=O)Nc2cccc(S(=O)(=O)NC3=NCCC3)c2)cc1 | -4 | 0 | -10 | -3 | -9 | / | /
N#CCC[C@H]1CC[C@]2(CCCN(C(=O)c3ccccc3)C2)O1 | 4 | 1 | -12 | -2 | 1 | / | /
CC(=O)c1ccc(N2CCN(S(=O)(=O)c3cccc4nsnc34)CC2)cc1 | 10* | -1 | 5 | 8 | 5 | -2 | 3
Cc1cccc(NC(=O)N2CCCC2C(=O)NCc2cccs2)c1 (stereo not drawn) | 12* | 0 | 11 | 6 | 5 | -4 | 1
CN(c1ccccc1C(=O)NCc1ccccc1Cl)S(=O)(=O)c1ccccc1 | 2 | 0 | 2 | -2 | -3 | / | /
O=C(OCC#CCSc1nnc(-c2c[nH]c3ccccc23)o1)c1ccc(F)cc1 | 0 | / | 18 | 7 | -3 | / | /
Cc1cc(C)nc(Nc2nc(C(N)c3ccccc3)cs2)n1 (stereo not drawn) | -11 | 0 | -14 | -8 | -2 | / | /
Cc1cc(C)c(C(=O)OCCNC(=O)c2cccnc2)cc1C | -1 | 0 | -1 | -3 | 1 | / | /
O=C(c1cccc(S(=O)(=O)N2CCCC2)c1)N1CCCc2ccccc21 | 3 | 0 | 3 | 4 | 2 | / | /
O=C(CNc1cccc(S(=O)(=O)N2CCCCCC2)c1)Nc1cccc([N+](=O)[O-])c1 | 0 | 0 | 4 | 1 | -3 | / | /
O=C(NCc1ccccc1)c1cc(C2CCCCN2C(=O)c2ccc3c(c2)CCO3)on1 (stereo not drawn) | 12* | 0 | -14 | 3 | -2 | -3 | -144
O=C(NCc1cccs1)C1CCN(S(=O)(=O)c2ccc([N+](=O)[O-])cc2)CC1 | 0 | 0 | -1 | -3 | 4 | / | /
CCOc1ccc(C(=O)c2ccc([N+](=O)[O-])cc2Cl)cc1 | 8 | 1 | -9 | 4 | 1 | / | /
COc1ccc(CN(C)S(=O)(=O)c2ccc3c(c2)OCCO3)cc1 | 12* | 0 | 14 | 5 | -2 | -4 | -5
COc1ccc(Cl)cc1C(=O)NCc1ccco1 | 13* | 0 | 5 | 5 | -5 | -5 | -1
O=[N+]([O-])c1cc(S(=O)(=O)N2CCOCC2)ccc1N1CCNCC1 | -1 | 0 | 2 | -2 | 6 | / | /
COC(=O)C[C@@H]1CC[C@H]2[C@@H](COc3ccc(NC(=O)c4ccc(Cl)cc4)cc3C(=O)N2C)O1 | 12* | 0 | -15 | -10 | -51 | 0 | 2
Nc1ccn(C2CSC(CO)O2)c(=O)n1 (stereo not drawn) | -2 | 0 | -6 | -4 | 3 | / | /
CC(=O)Oc1ccc(N2C(=O)C3C4C=CC(CC4)C3C2=O)cc1[N+](=O)[O-] (stereo not drawn) | 2 | 0 | 5 | 2 | 4 | / | /
Cc1nn(C)c(C)c1CN(C)C(=O)c1cc2nc(-c3ccco3)cc(C(F)(F)F)n2n1 | -393 | 5 | -181 | -56 | -486 | / | /
Cn1c(=NC(=O)C2CC2)sc2cccc(F)c21 | 11* | 0 | 7 | 3 | 0 | -6 | -5
O=C(NN1CCOCC1)c1ccccc1Br | -2 | 0 | 0 | 0 | -6 | / | /
SMILES | PLC-gamma1 inh | proKLK7 act | ADAM10 inh | ADAM17 inh | PLC-beta3 inh | PLCgamma1 ctr | PLCbeta3 conf
Cc1ccc(N2C(=O)CC(Cn3nc(C)cc3C)C2=O)cc1 (stereo not drawn) | 11* | 0 | 5 | -2 | -1 | 7 | 1
CCOC(=O)c1c(C)nc2c(c1-c1cc(OC)c(OC)c(OC)c1)C(=O)c1ccccc1-2 | 12* | 0 | 6 | 4 | 7 | -1 | -4
Cc1ccc(NC(=S)N(N)CCO)cc1 | 12* | 0 | 7 | 4 | 5 | 0 | -1
O=C(O)c1[nH]c2ccccc2c1C(c1cc(Cl)cc([N+](=O)[O-])c1O)c1c(C(=O)O)[nH]c2ccccc12 | 16* | 0 | 4 | 2 | -7 | 31* | -1
CC(O)c1nc2ccccc2n1CC(=O)N1CCN(c2ccccc2)CC1 (stereo not drawn) | 11* | 0 | -1 | 1 | 4 | -6 | -3
Cc1cccc(NC(=O)N2CCCC2C(=O)Nc2ccccc2)c1 (stereo not drawn) | 13* | 0 | 4 | 1 | 7 | -4 | -4
CCOC(=O)c1c(C)[nH]c(C(=O)COC(=O)c2oc3ccc(OC)cc3c2C)c1C | -2 | -1 | -10 | -4 | -2 | / | /
CCOC(=O)C1=CCN(S(=O)(=O)c2ccc(C)cc2)C1c1cccc(F)c1 (stereo not drawn) | 1 | 0 | -5 | -4 | 1 | / | /
COc1cccc(C(=O)Nc2cc(S(=O)(=O)N3CCOCC3)ccc2N2CCOCC2)c1 | -2 | 0 | 4 | -2 | -8 | / | /
O=C(NC1CCCCC1)C(c1ccc2ncccc2c1)N(Cc1ccc2c(c1)OCO2)C(=O)c1cccs1 (stereo not drawn) | 9.6* | 0 | 4 | 2 | 0 | -6 | -2
O=C(C[n+]1cc(-c2ccc(F)cc2)n2c1CCC2)Nc1nc(-c2ccc(F)cc2)cs1 | 12* | 0 | 8 | 2 | 8 | 0 | -35
CCSc1cc(C)nc2ncnn12 | 13* | 1 | 9 | 5 | 14* | -13 | -6
Nc1nc(Nc2ccccc2F)nc(NCc2ccco2)c1[N+](=O)[O-] | 13* | 0 | -2 | 5 | -6 | -2 | -2
O=c1[nH]c(CN2CCN(c3ccccc3Cl)CC2)nc2ccsc12 | -2 | -1 | -5 | -4 | -4 | / | /
CC1=C(C(=O)N(C)C)CC(CC(=O)NCCc2ccccn2)C(=O)N1CCCN1CCCC1=O (stereo not drawn) | 2 | 0 | -1 | 1 | 5 | / | /
COC1CCN(C(=O)c2ccc(OC3CCN(Cc4ccccn4)CC3)cc2)CC1 | 10* | 0 | 0 | -20 | -12 | -4 | 0
COc1ccc(NS(=O)(=O)c2cccc(C(=O)NNC(=O)COc3ccccc3)c2)cc1 | 9.6* | 0 | -11 | 1 | -3 | -8 | -260
O=S1(=O)c2c(cccc2N2CC[C@@H](O)C2)O[C@@H]2CCN1C2 | -2 | -1 | -5 | -5 | -2 | / | /
O=C(CS(=O)c1ccc(F)cc1)Nc1ccccc1Cl (stereo not drawn) | 10.0* | 0 | 9 | -2 | 2 | 6 | -5
COc1cccc(CN(C)C(=O)COc2cccc3c2OC(C)(C)C3)c1OC | 13* | 0 | 5 | 5 | 13* | -5 | -4
CSc1nccc(-c2c(-c3ccc(Cl)cc3)noc2C)n1 | 2 | 0 | 8 | 5 | -6 | / | /
NC(=O)COc1ccc2oc(=O)cc(-c3cc4ccccc4o3)c2c1 | -289 | -12 | -78 | -27 | -441 | / | /
